Compound activity as filed in PubChem BioAssay.
Many of the other results were omitted from the sample, so hits are more common in it than they were.
RXFP1 antag – RXFP1 (human) relaxin receptor antagonism; HEK293-RXFP1, relaxin-stimulated cAMP HTRF, 30 min; hits give low values; activity change, negative = inhibition, % at 57.5 µM; 350,000 compounds, 0.59% hits; AID 1259400;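 active means activity change of -60% or lower, but not beyond a set lower limit; inconclusive means change between -60% and -40%, or beyond the set limit; inactive means change above -40%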; further: on the % scale 0 is the no-effect control and ±100 the full control effect
PTHR1 ag – PTHR1 (human) receptor agonism | Q03431 | HEK293 GP2 PTHR1 cells, GloSensor cAMP luminescence, 1 h | 410,000 compounds, 0.075% hits | AID 743266 | Potency, µM (doses to about 115 µM), without a hit: at the highest dose activation, usual class: activators; further: potency means the concentration at half of the fitted maximal effect; nearly all actives have a fitted effect of over 55% in size
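HEK-293-derived GP2 cells expressing PTHR1 and a GloSensor cAMP reporter, 3,000/well, plated overnight, given luciferin plus IBMX (each 0.5 mM as added) for 1 h at 37 °C, then compound for 1 h at 37 °C. Luminescence was read after 15 min at room temperature.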
TCR act – activates T cell receptor signaling | primary human leukocytes, anti-CD3, IL-2 HTRF, 48 h | Potency, µM (titrated, usually from 9.22 µM), without a hit: at the highest dose activation of IL-2 secretion, actives largely listed as activators | 330,000 tested, under 10 active | AID 504894; further: % of control where 0% means no effect
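IL-2 produced over 48 hr by a-CD3 bead-stimulated primary human leukocytes exposed to compounds was detected with a homogeneous time-resolved FRET immunoassay, 665nm acceptor signal after 320nm excitation.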
RXFP1 ag – RXFP1 (human) receptor agonism | Q9HBX9 | HEK293T-RXFP1 cAMP TR-FRET, 30 min; response scale: percent of porcine relaxin response, buffer zero | Potency, µM (doses to about 57.5 µM), without a hit: at the highest dose activation, most hits filed as activators | 370,000 compounds, 0.3% hits; further: potency means the concentration at half of the fitted maximal effect; on the % scale 0 is the no-effect control and ±100 the full control effect; nearly all actives have a fitted effect of over 60% in size
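HEK293 cells stably expressing RXFP1, treated 30 min at 37C with compounds plus PDE4 inhibitor Ro 20174; cAMP measured by HTRF TR-FRET. Normalized to buffer and 29 nM porcine relaxin; EC50 by Hill fit.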
TSHR antagonist – antagonists of human thyroid stimulating hormone receptor; activity change, negative = inhibition, % at 11.5 µM; AID 504810; 330,000 compounds, 0.2% hits; P16473; TSHR-expressing cells, TSH-stimulated cAMP HTRF, 2 h; hits give low values;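 active means activity change below a set negative limit, meaning inhibition stronger than a set level, cut at about -70% in these data; inconclusive means activity change between two set negative limits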; further: on the % scale 0 is the no-effect control and ±100 the full control effect
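TSHR-expressing cells were treated with compounds, then stimulated with TSH at EC80 (4nM final) for 2 hours at 37 deg C. Cellular cAMP was measured by HTRF competition between lysate cAMP and cAMP-d2 for a cryptate-labelled anti-cAMP antibody.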
NPSR antagonist – antagonists of human neuropeptide S receptor cAMP signaling | Q6W5P4 | CHO-NPSR cells, cAMP TR-FRET, antagonist mode | Potency, µM (top dose mostly 38.3 µM), for inactives: at the highest dose activity change, negative = inhibition, actives largely listed as inhibitors | 220,000 compounds, 1% hits; further: potency means the concentration at half of the fitted maximal effect; on the % scale 0 is the no-effect control and ±100 the full control effect; nearly all actives have a fitted effect of over 50% in size
Target sequence (Q6W5P4 whole entry, looked up): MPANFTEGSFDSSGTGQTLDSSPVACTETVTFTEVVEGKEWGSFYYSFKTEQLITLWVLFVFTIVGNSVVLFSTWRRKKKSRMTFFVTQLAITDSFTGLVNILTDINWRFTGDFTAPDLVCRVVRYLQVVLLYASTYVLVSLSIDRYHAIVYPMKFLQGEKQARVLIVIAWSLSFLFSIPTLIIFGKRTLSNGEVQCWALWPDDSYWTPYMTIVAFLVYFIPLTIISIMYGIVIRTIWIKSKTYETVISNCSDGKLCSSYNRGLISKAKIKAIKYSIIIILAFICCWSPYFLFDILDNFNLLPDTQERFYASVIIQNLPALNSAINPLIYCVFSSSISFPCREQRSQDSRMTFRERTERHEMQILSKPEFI
Starred values were filed as active, the others as inactive; i = inactive; ? = inconclusive; . = no result given; ! = not active in a repeat; [ ] = dose if it differs, or a comment. Unless noted, the call rests on the fitted dose curve; in most records, active means well fitted curve in the direction sought with a large enough effect; inconclusive means small, poorly fitted or top-dose-only effect, or another doubt; inactive means no such curve, though single readings can be large; an effect the other way counts as inactive or inconclusive.

SMILES	RXFP1 antag	PTHR1 ag	TCR act	RXFP1 ag	TSHR antagonist	NPSR antagonist
CC1(C)CC(=O)C(C(C2=C(O)CC(C)(C)CC2=O)c2ccc(Br)s2)C(=O)C1 (centres undefined)	-99.0*	i	-7.3%[46.1 µM]	0.4%	-7.6	-58.1%
CCCC(=O)NC(c1cccs1)c1cc(Cl)c2cccnc2c1O (centres undefined)	?	-25.0%	-11.5%	3.2%	9.0	?
O=C(c1ccc(-c2ccc([N+](=O)[O-])cc2)o1)N1CCCC(C(F)(F)F)C1 (centres undefined)	-13.2	-74.3%	-4.0%	4.7%	-3.6	.
O=C(Nc1ccc(Nc2ccccc2)cc1)c1ccc(Cl)c([N+](=O)[O-])c1	-11.6	-36.1%	-3.0%	-1.1%	-26.3	.
COc1ccc(C(=O)Nc2ccc(NC(=O)c3cccs3)cc2)cc1OC	-7.8	i	.	1.8%	.	.
O=C(Nc1ccc([N+](=O)[O-])cc1)Nc1nc(-c2ccc(Cl)s2)cs1	-9.3	-33.2%	0.3%[46.1 µM]	0.2%	?	6.31µM*
COc1ccccc1Nc1c2c(nc3ccc(NC(=O)c4cccc(F)c4)cc13)CCCC2	-75.0*	-91.2%	.	-0.8%	.	.
CCC(=NCCc1c(C)[nH]c2ccccc12)C1=C(O)CC(c2ccccc2)CC1=O (centres undefined)	.	-4.7%	15.9%	-1.7%	-8.0	-54.5%
Cc1cccc(CN2CCC(CNC(=O)Cn3ncc4c([nH]c5ccc(C)cc54)c3=O)CC2)c1	1.5	4.6%	.	-2.2%	.	.
O=C(NNC(=O)c1ccccc1F)c1ccc(-c2ccc(Cl)cc2)o1	-87.5*	-4.2%	-88.3%	0.0%	-0.2	.
CCOc1ccc(C(C(=O)NCC2CCCO2)N(C(=O)c2snc(C(N)=O)c2N)c2ccccc2F)cc1 (centres undefined)	?	-15.5%	-5.1%	?	-1.9	.
Cc1ccc2nc(-c3ccccn3)c(Nc3ccccc3C)n2c1	?	-5.7%	7.9%	0.1%	-7.6	12.6µM*
O=C(Nc1ccccc1N1CCOCC1)c1ccc(S(=O)(=O)NCc2ccco2)cc1	-7.2	i	-1.6%	0.9%	-76.8*	-10.7%
COc1ccc(-c2cc3nc(C)c(CCC(=O)Nc4ccc(F)cc4F)c(C)n3n2)c(OC)c1	.	-22.4%	.	3.0%	.	.
Cc1ccsc1CN(Cc1ccco1)C(=O)c1ccc(Cl)cc1	-74.4*	i	.	4.6%	.	.
CCC1CCCCN1S(=O)(=O)c1ccc(NC(=O)c2nc(SC)ncc2Cl)cc1 (centres undefined)	.	i	.	3.7%	.	.
COc1cc(C(=O)Nc2nc(-c3ccc(Cl)cc3)c(C)s2)ccc1OCC(=O)Nc1ccc(F)cc1	-9.2	-4.3%	0.1%[46.1 µM]	20µM*	0.6	3.98µM*
CC(C)OCCCn1c(=O)c2ccccc2n2c(CCC(=O)NC3CCN(Cc4ccccc4)CC3)nnc12	3.4	i	1.2%	15.6%	-125.4*	.
COc1ccc(-n2nc(C(=O)NCC(=O)Nc3cc(OC)c(OC)c(OC)c3)c3ccccc3c2=O)cc1OC	59.2	-6.4%	1.8%	?	-117.5*	.
Cc1ccc(C(C)C)c(OCC(O)CN2CCc3ccccc3C2)c1 (centres undefined)	-80.5*	i	-2.4%	1.2%	15.4	.
O=c1c2ccccc2sc2nc(C3CCCCC3)n(Cc3ccco3)c(=O)c12	2.5	i	5.6%	1.3%	.	10µM*
CCN(Cc1nc(-c2ccc(OC)cc2)oc1C)S(=O)(=O)c1ccc(Cl)cc1	5.6	-1.8%	.	1.5%	.	.
CCc1cccc(-n2nnc(-c3nsc(NC(=O)c4cccc(OC)c4)n3)c2C)c1	.	-19.8%	.	4.4%	.	.
COc1ccc(NS(=O)(=O)c2cccc(NC(=O)C3=NN(c4ccccc4)C(=O)CC3)c2)cc1	-12.0	-42.3%	2.0%	-1.1%	-112.3*	.
CCCCCCC(O)(c1ccccc1)C(CN1CCOCC1)c1ccccc1 (centres undefined)	?	-4.9%	-4.0%	-0.3%	-5.2	.
C[n+]1c2cc(N)ccc2cc2ccc(N)cc21 (tested in a mixture with another compound)	-8.9	.	.	.	.	.
O=C(COc1ccccc1)NCCc1csc(-c2ccc(Cl)cc2)n1	-11.4	-13.9%	.	0.3%	.	.
